# From PubChem BioAssay (NCI)
# Compounds without any hit were thinned out: in the full panel of roughly 83,000, 20% have a hit.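 96-well plates, one dose, 48 hours. Percent growth reported; active if below 10.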 Unmarked numbers belong to inactive results. Active and inactive are the calls of the source.
# Experiments:
# Test in all cases: NCI-60 one-dose screen, 48 h (100 = growth as untreated, 0 = no growth, -100 = all killed)
# Conditions in all cases: 10 µM unless noted
# SK-MEL-2 melanoma = tested on: SK-MEL-2 melanoma
# EKVX NSCLC = tested on: EKVX NSCLC
# SN12C renal = tested on: SN12C renal
# UO-31 renal = tested on: UO-31 renal
# TK-10 renal = tested on: TK-10 renal
# ACHN renal = tested on: ACHN renal
# CAKI-1 renal = tested on: CAKI-1 renal
# A498 renal = tested on: A498 renal
# CCRF-CEM leukemia = tested on: CCRF-CEM leukemia
# MOLT-4 leukemia = tested on: MOLT-4 leukemia
Structure (SMILES),growth (SK-MEL-2 melanoma),growth (EKVX NSCLC),growth (SN12C renal),growth (UO-31 renal),growth (TK-10 renal),growth (ACHN renal),growth (CAKI-1 renal),growth (A498 renal) [%],growth (CCRF-CEM leukemia),growth (MOLT-4 leukemia)
O=C(Nc1ccccc1Cl)Oc1ccc2ccccc2c1,97.3%,98.9%,99.3%,68.7%,130%,98.3%,97.8%,100,114%,78.2%
Brc1cccc(-n2ncc3c(Nc4ccc(-c5nnc(-c6ccccc6)o5)cc4)ncnc32)c1,115%,102%,97.8%,75.9%,120%,96.7%,90.4%,109,118%,108%
CCN(CC)Cc1cc(Nc2nc(NC3CCC(N(C)C)CC3)c3ccccc3n2)ccc1OC (stereo not given),116%,89%,71.5%,73.3%,105%,90.8%,102%,119,66.1%,48.2%
COc1c(C(=O)/C=C/c2ccc(C)o2)c(O)cc2occc12,82.2%,68.6%,82.6%,81.2%,100%,97.6%,74.2%,66.6,84.6%,64%
CC1CN(CCCOC(=O)Nc2ccc(Cl)cc2)CCN1C(C)(C)C (stereo not given),112%,96.9%,113%,82.9%,99.8%,133%,89.8%,95.2,90.3%,103%
O=C(/C=C/c1cccc([N+](=O)[O-])c1)c1ccc(Nc2nc(N3CCCCC3)nc(N3CCCCC3)n2)cc1,105%,92.3%,96.3%,75.1%,108%,102%,89.6%,80.9,104%,93.4%
CCCCCCCCCCCCCCCCCC1=NC(C)(C)CN1C(C)(C)CO,-69% (active),27%,11.6%,-52.9% (active),-35.1% (active),-75.6% (active),-65.2% (active),78.9,-52.9% (active),-55.2% (active)
COc1ccc2c(c1)CCCC21C(=O)Nc2c(Cl)cccc21 (stereo not given),43%,91%,82.6%,82.8%,95.4%,85.1%,54.9%,79.6,60.9%,52.1%
O=C1c2ccccc2C2N1CCC1CCc3ccccc3N12 (stereo not given),99.7%,104%,94.8%,55.1%,108%,99.3%,88.4%,75.5,105%,101%
COc1cc2nccc(Oc3ccc(NC(=O)C4(C(=O)Nc5ccc(F)cc5)CC4)cc3)c2cc1O,88.1%,71.1%,30.5%,54.4%,76.8%,67.8%,78.1%,59.4,29%,44.9%
COc1ccc(NC(=O)/C=C/c2ccc(NC(=O)N3CCCC3)cc2)cn1,104%,92.8%,98.7%,100%,104%,114%,100%,99.4,97%,101%
O=C(Nc1cccc(Cl)c1)Nc1cc(C(F)(F)F)ccc1Cl,4.93% (active),16%,-24.4% (active),10.7%,16.9%,2.64% (active),9.58% (active),61.7,17%,10.1%
CCN(CC)CCCCCCCNc1cc(OC)cc2c(C)ccnc12,109%,86.7%,81.6%,38.2%,110%,87.7%,94%,63.2,83.7%,72%
Cc1cc(C#Cc2ccccc2)ccc1-n1c(/C=C/c2ccc(F)cc2)nc2ccccc2c1=O,71%,46.5%,73%,36.2%,94.4%,78.6%,55.2%,94.1,74.3%,44.7%
COc1ccc2[nH]c(C(=O)OCc3ccc4cccc(O)c4n3)cc2c1,-20.3% (active),-78% (active),-74.8% (active),-100% (active),-89.2% (active),-98.4% (active),-97.6% (active),36.5,4.41% (active),-11.5% (active)
CC(C)[C@H](CN)NC[C@H](C)NS(=O)(=O)c1ccc(C(C)(C)C)cc1,101%,90%,99.8%,77.1%,93.8%,103%,94.1%,107,91.5%,92.6%
FC(F)(F)c1ccc(/C=N/Nc2nnc3n2N=C(c2ccc(Cl)cc2)CS3)cc1,84.2%,66.3%,57.8%,39.7%,53.1%,28.4%,63.5%,69.9,99.4%,79.5%
CC1(C)CC[C@]2(C(=O)N3CCNCC3)CC[C@]3(C)C(=CC[C@@H]4[C@@]5(C)CCC(=O)C(C)(C)[C@@H]5CC[C@]43C)[C@@H]2C1,105%,96.7%,101%,94.8%,101%,112%,94.2%,126,106%,103%
COc1ccc(-c2nn(-c3cccc(Cl)c3)cc2/C=C2\C(=N)N(c3ccccc3)N=C2N)cc1,69.5%,48.8%,45.9%,6.27% (active),80.7%,20.7%,-27.6% (active),75.3,12.3%,6.35% (active)
Nc1nc(N)c2cc(CNc3ccc(Cl)c(Cl)c3)ccc2n1,42%,31.4%,27.4%,0.0737% (active),31.5%,22.5%,14.8%,43.1,2.81% (active),-44.2% (active)
Cc1nn(-c2ccc(Cl)cc2)c(=O)n1CCN1CCOCC1,61.1%,75.5%,89.6%,66%,64.4%,38.7%,72.4%,105,63.2%,90.9%
CCN(CC)CCCC(C)Nc1cnc(C(=O)Nc2ccc(Cl)c3cccnc23)cn1 (stereo not given),57.8%,66.1%,31.7%,23.8%,57.6%,-54.8% (active),23.1%,54,5.29% (active),2.9% (active)
C=C(C)[C@@H]1CC[C@]2(C)[C@H](CC=C3[C@@H]4C[C@](C)(C(=O)N5CCN(C)CC5)CC[C@]4(C)CC[C@]32C)[C@@]1(C)CCC#N,76.4%,85.6%,75.2%,66.1%,75.8%,80.4%,63%,97,34.1%,32.1%
CCN(CC)CCCC(C)Nc1cnc(C(=O)Nc2cccc3ccc(OC)nc23)cn1 (stereo not given),70.5%,104%,78.5%,69.1%,91%,-86.5% (active),94.7%,46.2,-7.65% (active),53.4%
Fc1ccc2c(CN3CCO[C@H](COc4cccc(Cl)c4)C3)c[nH]c2c1,71.1%,74.3%,49.1%,51.4%,22.1%,46.8%,65.3%,53.9,38.5%,25.9%
Cc1ccc(N=CNN=C(N)N)cc1,114%,117%,99.3%,76.6%,118%,102%,97%,99.2,101%,95.4%
O=C1C=CC(=O)N1CO,123%,138%,99%,89.1%,114%,108%,117%,113,101%,-32.2% (active)
O=[N+]([O-])c1ccccc1CN1CCCCC1,100%,86.8%,105%,89.4%,121%,113%,108%,99.5,85.4%,115%
